Measured values from PubChem BioAssay (EPA / NIEHS).
The source made the active and inactive calls. How the source made its calls: active means hit-call score of the fitted dose curve at least 0.9, where 1 is the maximum; inactive means score below 0.9.

Tests used:
Details in all cases: mRNA level, 48 h; actives raise or lower the signal
[1] = read-out: CYP4A11 (gene 1579); test: LTEA_HepaRG_CYP4A11: Life Technologies and Expression Analysis (LTEA) Assay for CYP4A11 using HepaRG (AID 2283486)
Procedure, shortened: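 Differentiated HepaRG cells, 48 h after plating, exposed in duplicate for 48 h to 8 half-log concentrations up to 100 uM in 0.5% DMSO in serum-free induction medium. CYP4A11 mRNA measured by TaqMan qRT-PCR, normalized to ACTB, GAPDH and POLR2A.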

[2] = read-out: DNA damage-inducible transcript 3 (DDIT3), DDIT3 (gene 1649); test: LTEA_HepaRG_DDIT3: Life Technologies and Expression Analysis (LTEA) Assay for DNA damage-inducible transcript 3 (DDIT3) using HepaRG (AID 2283488)
Procedure, shortened: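 Cells are human HepaRG liver cells treated for 48 h with eight half-log concentrations up to 100 uM in 0.5% DMSO. Transcript levels come from qRT-PCR normalized to three housekeeping genes, with activity fitted in both directions relative to vehicle.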

[3] = read-out: Pro-epidermal growth factor (Homo sapiens) (UniProt P01133); test: LTEA_HepaRG_EGF: Life Technologies and Expression Analysis (LTEA) Assay for Epidermal growth factor (EGF) using HepaRG (AID 2283489)
Procedure, shortened: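 HepaRG cells (~100,000/well, 48 h pre-culture) exposed in duplicate for 48 h in serum-free induction medium to 8 half-log concentrations up to 100 uM in 0.5% DMSO. EGF mRNA by qRT-PCR, normalized to ACTB/GAPDH/POLR2A; bidirectional fit versus DMSO.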

[4] = read-out: Early growth response protein 1 (EGR1) transcription factor, EGR1 (gene 1958); test: LTEA_HepaRG_EGR1: Life Technologies and Expression Analysis (LTEA) Assay for Early growth response protein 1 (EGR1) transcription factor using HepaRG (AID 2283490)
Procedure, shortened: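 EGR1 transcript levels quantified by qRT-PCR (Fluidigm arrays) against three housekeeping genes after 48 h chemical exposure of HepaRG cells. Eight-point half-log series topping at 100 uM, 0.5% DMSO vehicle, analyzed for gain or loss.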

[5] = read-out: Ezrin (EZR), EZR (gene 7430); test: LTEA_HepaRG_EZR: Life Technologies and Expression Analysis (LTEA) Assay for Ezrin (EZR) using HepaRG (AID 2283491)
Procedure, shortened: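 Read-out is EZR transcript level by qRT-PCR, normalized to three housekeeping genes and fitted bidirectionally against the DMSO control. Human HepaRG cells received test chemicals for 48 h at eight half-log concentrations up to 100 uM in 0.5% DMSO.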

[6] = read-out: Cytochrome P450 3A7 (Homo sapiens) (UniProt P24462); test: LTEA_HepaRG_CYP3A7: Life Technologies and Expression Analysis (LTEA) Assay for CYP3A7 using HepaRG (AID 2283492)
Procedure, shortened: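 Differentiated HepaRG cells in serum-free induction medium exposed 48 h in duplicate to 8-point half-log series from 100 uM top in 0.5% DMSO. CYP3A7 mRNA by qRT-PCR, normalized to ACTB/GAPDH/POLR2A, bidirectional fit versus DMSO.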

[7] = read-out: CYP3A5 (gene 1577); test: LTEA_HepaRG_CYP3A5: Life Technologies and Expression Analysis (LTEA) Assay for CYP3A5 using HepaRG (AID 2283493)
Procedure, shortened: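 Human HepaRG hepatic cells receive 48 h chemical treatment at eight concentrations (half-log steps from 100 uM) in 0.5% DMSO. Expression of CYP3A5 is quantified by Fluidigm qRT-PCR and normalized to three reference genes.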

[8] = read-out: Fatty Acid-Binding Protein 1 (FABP1), FABP1 (gene 2168); test: LTEA_HepaRG_FABP1: Life Technologies and Expression Analysis (LTEA) Assay for Fatty Acid-Binding Protein 1 (FABP1) using HepaRG (AID 2283494)
Procedure, shortened: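 FABP1 expression by TaqMan qRT-PCR, normalised to three housekeeping genes, in HepaRG cells after 48 h chemical treatment. Eight-point half-log series topping at 100 uM in 0.5% DMSO, duplicates; gain or loss fitted relative to vehicle.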

[9] = read-out: Cytochrome P450 4A22 (Homo sapiens) (UniProt Q5TCH4); test: LTEA_HepaRG_CYP4A22: Life Technologies and Expression Analysis (LTEA) Assay for Cytochrome P450 4A22 (CYP4A22) using HepaRG (AID 2283495)
Procedure, shortened: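 Differentiated HepaRG cells in serum-free induction medium exposed 48 h in duplicate to eight half-log concentrations up to 100 uM in 0.5% DMSO. CYP4A22 mRNA quantified by TaqMan qRT-PCR, normalized to ACTB, GAPDH and POLR2A; bidirectional fit versus DMSO.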

[10] = read-out: Cytochrome P450 7A1 (Homo sapiens) (UniProt P22680); test: LTEA_HepaRG_CYP7A1: Life Technologies and Expression Analysis (LTEA) Assay for Cytochrome P450 7A1 (CYP7A1) using HepaRG (AID 2283496)
Procedure, shortened: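 HepaRG, 48 h exposure, 8-pt half-log series from 100 uM, 0.5% DMSO vehicle, duplicates. Readout: TaqMan qRT-PCR mRNA vs three housekeeping genes; bidirectional curve fit against DMSO baseline.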

[11] = read-out: Glutathione S-Transferase (GSTA2), GSTA2 (gene 2939); test: LTEA_HepaRG_GSTA2: Life Technologies and Expression Analysis (LTEA) Assay for Glutathione S-Transferase (GSTA2) using HepaRG (AID 2283497)
Procedure, shortened: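 GSTA2 transcript levels came from Fluidigm TaqMan qRT-PCR normalized to three housekeeping genes, fitted in both directions against DMSO. HepaRG cultures received chemicals for 48 h in serum-free induction medium (0.5% DMSO), 8 half-log concentrations up to 100 uM, duplicate.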

[12] = read-out: Glutamate-cysteine ligase catalytic (GCLC), GCLC (gene 2729); test: LTEA_HepaRG_GCLC: Life Technologies and Expression Analysis (LTEA) Assay for Glutamate-cysteine ligase catalytic (GCLC) using HepaRG (AID 2283498)
Procedure, shortened: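 Expression by TaqMan qRT-PCR, normalized to three housekeeping genes (ACTB, GAPDH, POLR2A), with up- or down-regulation fitted against DMSO. HepaRG cells dosed in duplicate for 48 h with 8 half-log concentrations up to 100 uM, vehicle 0.5% DMSO.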

[13] = read-out: growth arrest and DNA damage 45 (GADD45G), GADD45G (gene 10912); test: LTEA_HepaRG_GADD45G: Life Technologies and Expression Analysis (LTEA) Assay for growth arrest and DNA damage 45 (GADD45G) using HepaRG (AID 2283499)
Procedure, shortened: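 Differentiated human HepaRG cells, 48 h post-plating, exposed 48 h in serum-free induction medium to 8 half-log concentrations (top 100 uM, 0.5% DMSO) in duplicate. GADD45G mRNA measured by Fluidigm TaqMan qRT-PCR, normalized to ACTB, GAPDH, POLR2A; bidirectional fit versus DMSO.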

[14] = read-out: Glutamate-cysteine ligase regulatory (GCLM), GCLM (gene 2730); test: LTEA_HepaRG_GCLM: Life Technologies and Expression Analysis (LTEA) Assay for Glutamate-cysteine ligase regulatory (GCLM) using HepaRG (AID 2283500)
Procedure, shortened: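 Endpoint is GCLM transcript level by qRT-PCR, normalized to three housekeeping genes, after 48 h chemical exposure of human HepaRG cells (0.5% DMSO vehicle, top 100 uM, half-log dilutions). Fitting was bidirectional relative to DMSO.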

[15] = read-out: Glutathione S-transferase M3 (GSTM3), GSTM3 (gene 2947); test: LTEA_HepaRG_GSTM3: Life Technologies and Expression Analysis (LTEA) Assay for Glutathione S-transferase M3 (GSTM3) using HepaRG (AID 2283501)
Procedure, shortened: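 Differentiated human HepaRG cells were exposed in duplicate for 48 h in serum-free induction medium, 8 points from 100 uM top in half-log steps, 0.5% DMSO. GSTM3 mRNA was measured by TaqMan qRT-PCR, normalized to ACTB, GAPDH and POLR2A; bidirectional fit versus DMSO.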

[16] = read-out: Heat shock 70 kDa protein 1 (HSPA1A), gene 3303; test: LTEA_HepaRG_HSPA1A: Life Technologies and Expression Analysis (LTEA) Assay for Heat shock 70 kDa protein 1 (HSPA1A) using HepaRG (AID 2283502)
Procedure, shortened: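 Cells were plated and cultured for 48 h, then switched to serum-free induction medium. Chemicals were added at eight half-log concentrations up to 100 uM for 48 h. RNA was then isolated and HSPA1A measured by qRT-PCR with bidirectional curve fitting against DMSO.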

[17] = read-out: Hypoxia-inducible factor 1-alpha (Homo sapiens) (UniProt Q16665); test: LTEA_HepaRG_HIF1A: Life Technologies and Expression Analysis (LTEA) Assay for Hypoxia-inducible factor 1 (HIF1A) Trancription factor using HepaRG (AID 2283503)
Procedure, shortened: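 HIF1A transcript level read by qRT-PCR (ACTB, GAPDH, POLR2A normalization) after 48 h chemical exposure of HepaRG cultures. Eight half-log concentrations, top 100 uM, 0.5% DMSO vehicle, duplicates; bidirectional curve fit against DMSO baseline.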

[18] = read-out: 3-Hydroxy-3-Methylglutaryl-CoA Synthase 2 (HMGCS2), HMGCS2 (gene 3158); test: LTEA_HepaRG_HMGCS2: Life Technologies and Expression Analysis (LTEA) Assay for 3-Hydroxy-3-Methylglutaryl-CoA Synthase 2 (HMGCS2) using HepaRG (AID 2283504)
Procedure, shortened: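 Human HepaRG cells in serum-free induction medium were exposed in duplicate for 48 h to 8-point half-log series from 100 uM top in 0.5% DMSO. HMGCS2 mRNA measured by TaqMan qRT-PCR, normalised to ACTB, GAPDH, POLR2A; bidirectional fit versus DMSO.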

[19] = read-out: HGF (gene 3082); test: LTEA_HepaRG_HGF: Life Technologies and Expression Analysis (LTEA) Assay for Hepatocyte Growth Facto (HGF) using HepaRG (AID 2283505)
Procedure, shortened: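 Differentiated HepaRG cells in serum-free induction medium exposed 48 h in duplicate, 8 half-log concentrations from 100 uM in 0.5% DMSO. HGF mRNA by qRT-PCR, normalised to ACTB, GAPDH, POLR2A; bidirectional fitting.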

[20] = read-out: Cytochrome P450 3A4 (Homo sapiens) (UniProt P08684); test: LTEA_HepaRG_CYP3A4: Life Technologies and Expression Analysis (LTEA) Assay for CYP3A4 using HepaRG (AID 2283487)
Procedure, shortened: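 HepaRG, 48 h exposure, 8-pt CRC from 100 uM (half-log), 0.5% DMSO, duplicates; serum-free induction medium. Readout: CYP3A4 mRNA, qRT-PCR, ACTB/GAPDH/POLR2A normalization. Bidirectional fit vs DMSO.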

Measured: AC50

Hypoxia-inducible factor 1-alpha (Homo sapiens), sequence (Q16665 whole entry, looked up): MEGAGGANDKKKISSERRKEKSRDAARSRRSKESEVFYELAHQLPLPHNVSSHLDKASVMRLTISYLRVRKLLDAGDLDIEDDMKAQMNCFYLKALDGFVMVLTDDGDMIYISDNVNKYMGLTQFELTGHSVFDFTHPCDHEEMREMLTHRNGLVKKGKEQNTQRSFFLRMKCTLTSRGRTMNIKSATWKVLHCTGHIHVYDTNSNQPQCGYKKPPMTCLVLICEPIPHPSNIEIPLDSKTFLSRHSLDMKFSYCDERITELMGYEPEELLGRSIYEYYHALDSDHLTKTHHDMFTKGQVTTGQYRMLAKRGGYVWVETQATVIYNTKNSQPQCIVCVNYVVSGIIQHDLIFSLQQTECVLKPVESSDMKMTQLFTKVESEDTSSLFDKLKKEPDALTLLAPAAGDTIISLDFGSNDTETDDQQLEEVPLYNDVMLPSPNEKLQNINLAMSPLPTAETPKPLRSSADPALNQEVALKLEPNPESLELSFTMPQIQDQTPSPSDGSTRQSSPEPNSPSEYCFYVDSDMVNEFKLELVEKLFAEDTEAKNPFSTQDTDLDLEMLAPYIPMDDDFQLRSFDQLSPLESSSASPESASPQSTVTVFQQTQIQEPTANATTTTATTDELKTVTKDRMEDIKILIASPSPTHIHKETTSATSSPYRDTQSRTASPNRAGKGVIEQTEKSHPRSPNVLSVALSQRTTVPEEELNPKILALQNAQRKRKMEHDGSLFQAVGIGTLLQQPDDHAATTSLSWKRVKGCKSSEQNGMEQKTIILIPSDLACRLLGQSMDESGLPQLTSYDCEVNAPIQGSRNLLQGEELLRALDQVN
Cytochrome P450 3A7 (Homo sapiens), sequence (P24462 whole entry, looked up): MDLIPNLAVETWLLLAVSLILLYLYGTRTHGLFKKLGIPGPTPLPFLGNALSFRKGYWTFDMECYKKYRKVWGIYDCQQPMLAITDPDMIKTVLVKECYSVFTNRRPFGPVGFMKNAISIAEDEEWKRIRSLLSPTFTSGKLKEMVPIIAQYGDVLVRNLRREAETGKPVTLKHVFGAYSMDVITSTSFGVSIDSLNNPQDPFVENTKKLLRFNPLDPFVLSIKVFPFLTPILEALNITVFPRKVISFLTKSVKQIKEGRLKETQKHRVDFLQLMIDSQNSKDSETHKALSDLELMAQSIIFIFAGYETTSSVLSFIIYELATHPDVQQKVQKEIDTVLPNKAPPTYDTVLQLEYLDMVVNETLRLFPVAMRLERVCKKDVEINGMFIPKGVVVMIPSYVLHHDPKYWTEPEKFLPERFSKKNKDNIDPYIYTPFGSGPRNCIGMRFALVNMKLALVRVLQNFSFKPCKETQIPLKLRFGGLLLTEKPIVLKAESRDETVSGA
Cytochrome P450 3A4 (Homo sapiens), sequence (P08684 whole entry, looked up): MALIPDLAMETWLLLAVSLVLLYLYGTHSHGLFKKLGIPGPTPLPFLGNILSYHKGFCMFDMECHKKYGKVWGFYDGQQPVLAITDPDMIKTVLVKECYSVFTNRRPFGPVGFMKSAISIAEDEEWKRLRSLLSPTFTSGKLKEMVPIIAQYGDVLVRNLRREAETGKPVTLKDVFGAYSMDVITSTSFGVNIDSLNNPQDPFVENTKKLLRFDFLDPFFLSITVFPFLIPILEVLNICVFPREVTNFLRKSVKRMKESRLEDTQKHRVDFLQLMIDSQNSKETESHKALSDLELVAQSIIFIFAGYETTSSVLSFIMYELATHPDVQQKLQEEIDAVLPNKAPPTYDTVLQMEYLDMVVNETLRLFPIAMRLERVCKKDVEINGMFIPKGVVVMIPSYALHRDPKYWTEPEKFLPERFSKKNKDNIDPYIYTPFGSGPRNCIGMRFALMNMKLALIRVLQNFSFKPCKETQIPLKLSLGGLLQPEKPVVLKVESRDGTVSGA

c1ccc(N=Nc2ccccc2)cc1
not listed: [20]
inactive: all other assays above

[As]#[In]
inactive: all assays above

c1ccc2c(c1)-c1cccc3cccc-2c13
active: [20] 18 µM | [6] 9.36 µM | [8] 50 µM
not listed: [3] | [9] | [10]
inactive: all other assays above

ClC1=C(Cl)C2(Cl)C3C(Cl)C=CC3C1(Cl)C2(Cl)Cl (centres undefined)
active: [1] 16.1 µM | [20] 0.927 µM | [8] 15.9 µM | [9] 13.1 µM | [10] 13.8 µM | [14] 32.1 µM | [16] 24 µM | [17] 33.8 µM
inactive: all other assays above

O=C(O)C1C2CCC(O2)C1C(=O)O (centres undefined)
active: [1] 50 µM | [20] 79.7 µM | [2] 50 µM | [3] 13.9 µM | [5] 9.92 µM | [6] 61.1 µM | [8] 77.9 µM | [9] 50 µM | [10] 71.5 µM | [11] 72.4 µM | [18] 72.6 µM
inactive: [4] | [7] | [12] | [13] | [14] | [15] | [16] | [19]

ClCCOCCCl
inactive: all assays above

COP(=S)(OC)SCN1C(=O)c2ccccc2C1=O
not listed: [8]
inactive: all other assays above
